Measurements published in ChEMBL document CHEMBL3988442, “University of Dundee, Small-Polar-MMV Screening Library” (2021).
For some assays here: Measured potencies and affinities stand elsewhere.

Experiments:
Set-up in all cases: scale not given: direction of the effect not stated beside the values
[1] = target: Protein translocase subunit SecA (Escherichia coli (strain K12)) (UniProt P10408); assay: Assay to Identify E. coli SecA ATPase Inhibitors; type: functional; conditions: 30 µM
[2] = target: T1, Ubiquitin-activating enzyme e1, putative (Leishmania donovani (strain BPK282A1)) (UniProt E9BSI1); assay: Leishmania donovani Ubiquitin Activating Enzyme (LdE1); type: functional; conditions: 30 µM
T1 sequence (whole entry): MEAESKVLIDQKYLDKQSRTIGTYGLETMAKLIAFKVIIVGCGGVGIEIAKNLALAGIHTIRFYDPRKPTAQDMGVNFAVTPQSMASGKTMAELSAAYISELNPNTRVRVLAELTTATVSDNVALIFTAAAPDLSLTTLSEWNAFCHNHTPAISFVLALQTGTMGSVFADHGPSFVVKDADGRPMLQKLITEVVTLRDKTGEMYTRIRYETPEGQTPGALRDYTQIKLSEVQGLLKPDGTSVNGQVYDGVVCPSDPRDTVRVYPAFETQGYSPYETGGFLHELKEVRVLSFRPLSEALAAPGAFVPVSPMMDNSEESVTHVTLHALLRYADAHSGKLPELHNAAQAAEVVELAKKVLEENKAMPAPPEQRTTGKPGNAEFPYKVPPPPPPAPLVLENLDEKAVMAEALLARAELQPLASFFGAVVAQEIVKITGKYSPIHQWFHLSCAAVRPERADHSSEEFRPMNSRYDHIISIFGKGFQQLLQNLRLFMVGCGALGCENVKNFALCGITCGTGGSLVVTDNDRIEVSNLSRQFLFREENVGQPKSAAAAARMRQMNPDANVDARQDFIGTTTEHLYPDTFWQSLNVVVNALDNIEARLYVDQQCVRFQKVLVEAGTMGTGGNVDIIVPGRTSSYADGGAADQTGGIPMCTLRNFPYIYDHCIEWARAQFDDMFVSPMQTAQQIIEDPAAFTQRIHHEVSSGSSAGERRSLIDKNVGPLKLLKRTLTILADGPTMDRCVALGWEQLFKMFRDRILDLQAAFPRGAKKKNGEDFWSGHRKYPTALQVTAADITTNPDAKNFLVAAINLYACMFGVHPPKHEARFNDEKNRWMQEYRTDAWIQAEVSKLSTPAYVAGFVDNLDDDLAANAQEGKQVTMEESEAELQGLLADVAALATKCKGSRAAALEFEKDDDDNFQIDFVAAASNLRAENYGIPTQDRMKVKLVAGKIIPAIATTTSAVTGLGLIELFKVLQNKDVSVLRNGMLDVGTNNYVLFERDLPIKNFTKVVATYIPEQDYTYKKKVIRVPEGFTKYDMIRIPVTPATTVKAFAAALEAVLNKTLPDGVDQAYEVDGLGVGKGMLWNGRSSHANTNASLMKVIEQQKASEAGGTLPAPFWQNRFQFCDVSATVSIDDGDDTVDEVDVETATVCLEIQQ

[3] = target: AMP-activated protein kinase, AMPK (Homo sapiens) (UniProt P54646+O43741+P54619+Q9UGJ0+Q9Y478+Q13131+Q9UGI9); assay: AMP-dependent Kinase enzyme assay. An in vitro enzyme assay that detects ADP turnover that is directly proportional to AMPK activity. This uses naive AMPK that is activated during the assay with MK-8722; type: functional; conditions: 30 µM
[4] = target: Sialic acid-binding Ig-like lectin 9 (Homo sapiens) (UniProt Q9Y336); assay: Hs-Siglec9 ALPHAscreen SOP 20170721; conditions: 10 µM
Trypanosoma cruzi = assay: Trypanosoma cruzi phosphomannomutase and mannose-1-phosphate guanylyltransferase assay; type: functional; conditions: 10 µM
[5] = target: T2, Arginase-2, mitochondrial (Homo sapiens) (UniProt P78540); assay: in vitro enzyme assay to detect the production of urea directly proportional to the activity of Arginase II; type: functional; conditions: 33.3 µM; also: in the data most compounds retested in dose-response had high values
T2 sequence (whole entry): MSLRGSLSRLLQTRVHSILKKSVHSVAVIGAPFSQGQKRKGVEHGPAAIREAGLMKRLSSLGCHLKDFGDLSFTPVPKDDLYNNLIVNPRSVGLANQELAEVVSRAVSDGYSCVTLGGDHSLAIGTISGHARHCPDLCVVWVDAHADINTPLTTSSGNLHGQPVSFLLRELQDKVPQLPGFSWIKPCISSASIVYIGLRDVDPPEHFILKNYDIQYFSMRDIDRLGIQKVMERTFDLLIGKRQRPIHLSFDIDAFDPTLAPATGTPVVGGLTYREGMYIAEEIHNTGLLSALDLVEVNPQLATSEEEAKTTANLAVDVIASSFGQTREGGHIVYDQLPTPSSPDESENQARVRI

[6] = target: T3, Proteasome subunit beta (Trypanosoma cruzi) (UniProt O96673); assay: Trypanosoma cruzi proteasome chymotrypsin-like activity (TcProtChymo) assay.; also: in the data most compounds retested in dose-response had high values; type: functional; conditions: 9.37 µM
T3 sequence (whole entry): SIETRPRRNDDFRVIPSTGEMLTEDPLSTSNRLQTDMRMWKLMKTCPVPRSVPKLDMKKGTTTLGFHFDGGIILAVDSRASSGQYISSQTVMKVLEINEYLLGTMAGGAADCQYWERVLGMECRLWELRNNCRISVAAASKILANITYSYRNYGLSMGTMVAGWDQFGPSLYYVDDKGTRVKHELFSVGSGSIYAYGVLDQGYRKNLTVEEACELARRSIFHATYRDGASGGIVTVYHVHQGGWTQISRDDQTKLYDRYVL

Homo sapiens = organism: Homo sapiens; assay: To identify inhibition of the IFN signalling (Jak-Stat) pathway via expression of an eGFP reporter gene under the control of an IFN-stimulated response element (ISRE) containing MxA promoter.; type: functional; conditions: 30 µM
[7] = target: T4, Tyrosyl-tRNA synthetase, putative (Trypanosoma cruzi (strain CL Brener)) (UniProt Q4DSP6); assay: Trypanosoma cruzi tyrosyl tRNA synthetase (TcYRS) _High Tyrosine SOP; type: functional; conditions: 30 µM; also: in the data most compounds retested in dose-response had high values
T4 sequence (whole entry): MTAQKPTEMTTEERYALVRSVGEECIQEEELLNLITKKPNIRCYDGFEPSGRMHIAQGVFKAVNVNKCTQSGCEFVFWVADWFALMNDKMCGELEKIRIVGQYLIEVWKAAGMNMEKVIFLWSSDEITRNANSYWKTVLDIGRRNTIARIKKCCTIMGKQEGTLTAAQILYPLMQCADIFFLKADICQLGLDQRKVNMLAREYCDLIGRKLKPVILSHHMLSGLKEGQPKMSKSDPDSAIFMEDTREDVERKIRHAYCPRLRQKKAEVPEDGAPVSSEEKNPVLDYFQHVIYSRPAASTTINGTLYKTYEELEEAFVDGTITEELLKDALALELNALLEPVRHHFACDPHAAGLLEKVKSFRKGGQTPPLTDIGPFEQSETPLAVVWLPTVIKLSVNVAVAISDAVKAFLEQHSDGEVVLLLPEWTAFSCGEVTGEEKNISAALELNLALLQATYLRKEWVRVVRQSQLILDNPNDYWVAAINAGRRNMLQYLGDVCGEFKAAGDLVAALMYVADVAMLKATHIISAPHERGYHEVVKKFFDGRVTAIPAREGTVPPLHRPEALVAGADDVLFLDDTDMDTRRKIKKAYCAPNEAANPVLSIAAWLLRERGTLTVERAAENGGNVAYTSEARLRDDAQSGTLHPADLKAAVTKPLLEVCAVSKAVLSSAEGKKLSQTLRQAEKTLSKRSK

[8] = target: T4, Tyrosyl-tRNA synthetase, putative (Trypanosoma cruzi (strain CL Brener)); assay: Trypanosoma cruzi tyrosyl tRNA synthetase (TcYRS) SOP; type: functional; conditions: 30 µM
[9] = target: Chromo domain-containing protein 1 (Saccharomyces cerevisiae (strain ATCC 204508 / S288c) (Baker's yeast)) (UniProt P32657); assay: ScCHD-1 Enzyme Inhibition Assay; type: functional; conditions: 30 µM; also: in the data most compounds retested in dose-response had high values
Sequence of Chromo domain-containing protein 1 (Saccharomyces cerevisiae (strain ATCC 204508 / S288c) (Baker's yeast)) (P32657 whole entry, the tested form may be a part): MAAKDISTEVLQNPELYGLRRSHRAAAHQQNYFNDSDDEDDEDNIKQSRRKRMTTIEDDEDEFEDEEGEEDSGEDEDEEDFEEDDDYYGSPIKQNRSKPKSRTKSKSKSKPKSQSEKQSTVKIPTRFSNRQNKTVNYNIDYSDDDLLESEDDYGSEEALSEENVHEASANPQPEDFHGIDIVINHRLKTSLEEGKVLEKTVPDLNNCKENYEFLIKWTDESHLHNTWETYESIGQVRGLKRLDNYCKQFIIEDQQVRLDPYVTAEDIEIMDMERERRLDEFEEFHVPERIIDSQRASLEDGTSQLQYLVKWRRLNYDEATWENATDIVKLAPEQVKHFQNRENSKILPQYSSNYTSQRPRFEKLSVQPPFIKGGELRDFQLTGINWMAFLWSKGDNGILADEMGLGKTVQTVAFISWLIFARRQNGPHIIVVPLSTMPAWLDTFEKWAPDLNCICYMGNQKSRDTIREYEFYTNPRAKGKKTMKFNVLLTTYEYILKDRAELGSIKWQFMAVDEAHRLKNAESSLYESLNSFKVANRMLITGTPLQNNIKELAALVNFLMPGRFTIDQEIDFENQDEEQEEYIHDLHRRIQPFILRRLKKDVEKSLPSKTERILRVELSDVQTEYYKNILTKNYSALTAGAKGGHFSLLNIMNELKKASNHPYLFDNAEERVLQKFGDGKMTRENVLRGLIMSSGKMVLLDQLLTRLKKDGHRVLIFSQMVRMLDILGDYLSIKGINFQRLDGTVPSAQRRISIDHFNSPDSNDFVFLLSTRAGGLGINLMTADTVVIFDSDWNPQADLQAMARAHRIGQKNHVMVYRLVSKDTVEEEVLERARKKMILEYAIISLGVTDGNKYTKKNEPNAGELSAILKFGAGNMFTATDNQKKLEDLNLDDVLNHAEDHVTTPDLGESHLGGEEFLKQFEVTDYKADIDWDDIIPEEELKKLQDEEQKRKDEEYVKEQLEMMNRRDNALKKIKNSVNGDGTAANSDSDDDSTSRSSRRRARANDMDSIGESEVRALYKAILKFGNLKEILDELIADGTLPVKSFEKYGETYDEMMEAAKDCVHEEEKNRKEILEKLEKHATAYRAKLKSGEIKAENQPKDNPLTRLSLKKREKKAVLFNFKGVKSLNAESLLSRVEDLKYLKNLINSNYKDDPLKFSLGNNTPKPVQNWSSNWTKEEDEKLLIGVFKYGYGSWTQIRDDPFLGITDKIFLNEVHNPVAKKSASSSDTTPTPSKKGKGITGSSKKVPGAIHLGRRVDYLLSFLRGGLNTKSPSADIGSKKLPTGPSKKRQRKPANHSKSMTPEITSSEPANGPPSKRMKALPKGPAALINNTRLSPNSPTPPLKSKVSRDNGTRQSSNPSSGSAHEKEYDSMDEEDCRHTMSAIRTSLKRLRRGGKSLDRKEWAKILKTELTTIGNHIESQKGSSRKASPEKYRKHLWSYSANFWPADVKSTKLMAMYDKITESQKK

Sequence of Protein translocase subunit SecA (Escherichia coli (strain K12)) (P10408 whole entry): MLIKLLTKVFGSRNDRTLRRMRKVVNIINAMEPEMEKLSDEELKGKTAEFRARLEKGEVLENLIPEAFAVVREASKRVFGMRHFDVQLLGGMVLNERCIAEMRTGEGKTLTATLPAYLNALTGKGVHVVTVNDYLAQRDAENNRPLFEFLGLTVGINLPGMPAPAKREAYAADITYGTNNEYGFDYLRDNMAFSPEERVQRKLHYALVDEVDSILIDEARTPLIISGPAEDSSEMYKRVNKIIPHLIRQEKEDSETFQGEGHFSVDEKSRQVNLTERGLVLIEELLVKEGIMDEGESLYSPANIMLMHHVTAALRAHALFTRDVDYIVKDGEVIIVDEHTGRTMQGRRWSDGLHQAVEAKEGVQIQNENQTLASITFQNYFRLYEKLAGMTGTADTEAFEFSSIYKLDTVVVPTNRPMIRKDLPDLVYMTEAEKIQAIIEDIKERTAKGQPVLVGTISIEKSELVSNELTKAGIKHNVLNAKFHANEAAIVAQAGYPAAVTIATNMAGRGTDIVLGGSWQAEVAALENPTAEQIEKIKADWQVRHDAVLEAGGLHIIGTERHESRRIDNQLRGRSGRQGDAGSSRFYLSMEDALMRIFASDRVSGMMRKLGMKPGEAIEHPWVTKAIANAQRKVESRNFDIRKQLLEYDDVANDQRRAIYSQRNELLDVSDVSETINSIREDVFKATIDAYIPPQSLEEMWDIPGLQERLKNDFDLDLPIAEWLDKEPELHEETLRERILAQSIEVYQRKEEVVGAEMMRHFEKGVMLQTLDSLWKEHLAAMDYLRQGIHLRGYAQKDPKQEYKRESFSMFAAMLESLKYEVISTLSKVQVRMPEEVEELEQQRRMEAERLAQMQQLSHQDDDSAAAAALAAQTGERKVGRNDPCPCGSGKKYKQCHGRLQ
Sequence of Sialic acid-binding Ig-like lectin 9 (Homo sapiens) (Q9Y336 whole entry): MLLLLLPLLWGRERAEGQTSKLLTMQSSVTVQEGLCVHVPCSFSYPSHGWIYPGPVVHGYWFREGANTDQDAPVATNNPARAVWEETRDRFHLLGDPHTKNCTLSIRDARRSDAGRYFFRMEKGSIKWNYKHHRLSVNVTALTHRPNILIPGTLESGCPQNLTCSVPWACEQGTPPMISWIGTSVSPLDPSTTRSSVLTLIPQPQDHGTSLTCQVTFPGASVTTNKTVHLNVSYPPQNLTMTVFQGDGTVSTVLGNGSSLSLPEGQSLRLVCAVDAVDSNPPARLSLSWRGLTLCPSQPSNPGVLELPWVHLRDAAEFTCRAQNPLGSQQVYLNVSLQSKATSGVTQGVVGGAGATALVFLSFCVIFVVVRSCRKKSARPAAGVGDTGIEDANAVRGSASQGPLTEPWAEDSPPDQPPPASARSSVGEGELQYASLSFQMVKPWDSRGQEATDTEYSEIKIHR

Row | SMILES | Percent Effect [1] [%] | Percent Effect [2] [%] | Percent Effect [3] [%] | Percent Effect [4] [%] | Percent Effect (Trypanosoma cruzi) [%] | Percent Effect [5] [%] | Percent Effect [6] [%] | Percent Effect (Homo sapiens) [%] | Percent Effect [7] [%] | Percent Effect [8] [%] | Percent Effect [9] [%]
1 | Cc1cc(C(=O)N2CCCC2Cn2nc(C)cc2C)on1 (configuration not stated) | -2.76 | 10.8 | -7.13 | 13.4 | 3.87 | -7.62 | 4.14 | 8.42 | 5.42 | 18.5 | -8.04
2 | Cc1noc(C)c1C1CCCN1C(=O)CN1CC2(CCNCC2)OC1=O (configuration not stated) | -6.39 | 0 | 4.75 | 9.41 | -1.35 | -3.81 | 6.9 | -4.21 | 3.7 | 0 | -4.34
3 | O=C(COCC1CC1)N1CCCC(n2cncn2)C1 (configuration not stated) | 1.39 | 10.8 | -12 | -7.81 | -3.3 | -2.81 | 13 | 12.5 | 1.48 | 16.1 | -2.64
4 | COc1cccc(S(=O)(=O)NC(=O)COC2CCCC2)c1 | -1.91 | 20.8 | 2.89 | 10.4 | 2.06 | 2.85 | 10.6 | 3.15 | 8.74 | 24.4 | -6.86
5 | CCC(CC)c1cc(CNC(=O)N2CCCC(N(C)C)C2)on1 (configuration not stated) | -3.85 | 8.11 | -7.08 | 17.6 | 6.55 | 0.248 | 12.8 | 7.88 | 6.45 | 13.6 | -6.35
6 | Cc1cnn(CCNCc2ccccc2OCc2cccnc2)c1 | -4.98 | -3.8 | 2.64 | 6.26 | -1.95 | 1.5 | 17 | 5.87 | 5.21 | 5.06 | -13
7 | COCCCNC(=O)NCc1ccc(C)cc1 | -4.5 | 6.33 | -3.62 | -1.57 | -0.308 | -4.52 | 13.2 | 1.42 | 5.21 | 17.7 | -28.6
8 | OCCN1CCOC2(CCCN(c3cccc(F)c3)C2)C1 (configuration not stated) | -3.44 | 13.3 | 5.94 | -3.82 | 0.394 | 0.233 | 8.55 | 3.49 | 10.6 | 24.4 | -6.84
9 | CCc1c(C)nc2n(c1=O)CC(C(=O)Nc1ccccc1F)CS2 (configuration not stated) | -5.58 | 18.2 | -0.318 | 8.95 | 0.888 | -1.94 | 7.83 | 9.05 | 6.35 | 16.7 | -4.84
10 | CSC(C)(C)CNC(=O)NC1CCSCC1 | -4.83 | 13.3 | -5.19 | 18.2 | 8.47 | 5.73 | 6.63 | 4.48 | 0.546 | 11.1 | -6.59
11 | Cc1noc([C@H]2COC[C@H]3CN(C(=O)Cc4ccc(F)cc4)C[C@H]32)n1 | -6.71 | 10.8 | -2.57 | 13.3 | 3.91 | 3.75 | 7.18 | -8.46 | 5.94 | 11 | -1.22
12 | O=C([C@H]1C[C@@H]2CCN(C3CCOCC3)C[C@@H]2O1)N1CCOCC1 | 4.05 | 5.33 | -5.76 | 14.3 | -3.48 | -54.7 | 16.8 | -8.99 | 7.29 | 12.5 | -5.71
13 | COc1ccc(OC)c(CNCCc2cc(F)cc3c2OCOC3)c1 | -5.17 | -6.94 | -9.7 | 2.47 | 4.57 | -3.09 | 7.19 | 4.72 | 2.1 | 2.56 | -2.06
14 | O=C(C1CCN(c2snc3ccccc23)CC1)N1CCCCCC1 | 1.1 | 24.1 | 2.83 | -3.46 | -0.923 | -4.52 | 13.7 | 59.6 | 5.21 | 7.59 | -21.3
15 | NCc1cnn(-c2ccccc2C(=O)NCCCn2ccnc2)c1 | -3.74 | 6.76 | 9.61 | -1.25 | -3.16 | -1.16 | 0.312 | 4.01 | 7.53 | 11.7 | -2.44
16 | COCCN1C[C@@H](C)[C@@]2(COCCN(C(=O)Cc3ccccc3)C2)C1 | -2.42 | 10.7 | 4.69 | 6.89 | 1.54 | -54.7 | 5.13 | -15.6 | 5.21 | 12.5 | -7.47
17 | CSc1ncccc1C(=O)NCc1ccc(CS(=O)(=O)NC(C)C)cc1 | -2.86 | 13.9 | 2.75 | -0.901 | -1.74 | 3.23 | 15.4 | 21.4 | 2.08 | 2.53 | -26.4
18 | Cc1nnc(N2CCC(CS(N)(=O)=O)CC2)c(C#N)c1C | -5.18 | 2.6 | -17.4 | -9.8 | 0.49 | -1.9 | 16.1 | 7.88 | 3.81 | 9.41 | -16.6
19 | CN(C)C(=O)N1CCOCC2(CCN(c3ccccn3)C2)C1 (configuration not stated) | -1.92 | -2.7 | -1.14 | -5.57 | -2.64 | 2.23 | 9.19 | -4.16 | 1.07 | 1.24 | -3.16
20 | CCOC(CC)C(=O)NCCC(=O)N1CCN(c2ncccn2)CC1 (configuration not stated) | -2.66 | 2.63 | 4.87 | 5.24 | 5.94 | 0 | 7.19 | 0.555 | 3.19 | 5.2 | 1.78
21 | O=C(c1ccc2c(c1)OCO2)N1CCC[C@]2(C[C@H](OCC3CC3)CO2)C1 | -3.85 | 13.3 | 10.8 | -11.4 | 0.197 | 2.56 | 5.37 | 6.01 | 8.51 | 14.1 | -8.25
22 | CN1CCc2cc(C(CNS(=O)(=O)c3cccs3)N3CCCC3)ccc21 (configuration not stated) | -1.64 | 13 | 7.05 | -7.92 | -5.42 | -9.68 | 8.88 | 12.5 | 0 | 8.97 | -8.44
